About 2,200 (0.71%) of roughly 310,000 compounds showed an effect of 50% or more. Effects have a minus sign here. This excerpt belongs to a sample that is enriched for strong results.
The molecules below were run against human ether-à-go-go-related gene (hERG) potassium channel (human, UniProt Q12809) (assay: primary screen, population patch clamp on CHO cells stably expressing hERG; higher = less effect of the substance).
Sequence of human ether-à-go-go-related gene (hERG) potassium channel (Q12809 whole entry, looked up): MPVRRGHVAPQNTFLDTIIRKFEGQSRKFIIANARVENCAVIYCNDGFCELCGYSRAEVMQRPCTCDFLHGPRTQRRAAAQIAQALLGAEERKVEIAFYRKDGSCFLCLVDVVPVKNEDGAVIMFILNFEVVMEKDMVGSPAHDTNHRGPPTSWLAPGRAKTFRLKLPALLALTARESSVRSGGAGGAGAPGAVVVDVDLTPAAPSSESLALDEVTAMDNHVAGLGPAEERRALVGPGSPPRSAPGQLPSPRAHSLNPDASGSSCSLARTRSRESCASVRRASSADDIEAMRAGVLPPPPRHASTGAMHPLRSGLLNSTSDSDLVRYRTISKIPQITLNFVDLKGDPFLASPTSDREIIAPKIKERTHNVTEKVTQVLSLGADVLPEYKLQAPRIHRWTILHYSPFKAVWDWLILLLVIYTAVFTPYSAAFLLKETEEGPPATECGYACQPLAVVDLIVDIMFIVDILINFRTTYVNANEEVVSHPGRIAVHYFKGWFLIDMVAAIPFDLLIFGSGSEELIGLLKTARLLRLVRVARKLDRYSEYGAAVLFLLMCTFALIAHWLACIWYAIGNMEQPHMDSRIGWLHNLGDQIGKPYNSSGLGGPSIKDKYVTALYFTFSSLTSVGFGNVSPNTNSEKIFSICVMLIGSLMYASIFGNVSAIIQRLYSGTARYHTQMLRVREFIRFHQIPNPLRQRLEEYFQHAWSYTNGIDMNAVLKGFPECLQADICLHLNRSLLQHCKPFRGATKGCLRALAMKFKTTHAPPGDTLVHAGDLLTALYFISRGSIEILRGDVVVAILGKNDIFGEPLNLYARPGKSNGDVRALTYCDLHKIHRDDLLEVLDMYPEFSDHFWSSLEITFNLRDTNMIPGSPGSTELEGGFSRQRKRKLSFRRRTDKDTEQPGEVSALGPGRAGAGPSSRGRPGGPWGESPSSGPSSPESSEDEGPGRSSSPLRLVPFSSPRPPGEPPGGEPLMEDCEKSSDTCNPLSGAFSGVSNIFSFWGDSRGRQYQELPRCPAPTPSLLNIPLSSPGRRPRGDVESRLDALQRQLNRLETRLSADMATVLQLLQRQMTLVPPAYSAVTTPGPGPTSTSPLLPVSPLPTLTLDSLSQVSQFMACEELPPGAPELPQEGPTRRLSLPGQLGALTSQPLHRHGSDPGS
`Clc1ccccc1C1=Nn2c(nnc2-c2ccco2)SC1` was tested, and the “hERG current change (%, negative = inhibition) at 1uM” value was 4.48%. `CCC(C)NCCCCOc1ccc(Br)cc1.O=C(O)C(=O)O` (stereo not drawn) was tested, and the “hERG current change (%, negative = inhibition) at 1uM” value was -0.232%. `CCCCCCCCCCOC(=O)Cn1c(COc2cccc(C)c2)[n+](C)c2ccccc21.[Cl-]` was tested, and the “hERG current change (%, negative = inhibition) at 1uM” value was -43.9%. In the case of `O=C(/C=C/c1ccccc1)C1=C(O)C(=O)N(CCO)C1c1ccccc1[N+](=O)[O-]` (stereo not drawn), the “hERG current change (%, negative = inhibition) at 1uM” value is reported as 11.9%. With `O=C1N(Cc2cccc(Cl)c2)C[C@@H]2C[C@@H](c3cccc4ncccc34)N3CCC[C@@]123` the “hERG current change (%, negative = inhibition) at 1uM” value was -2.07%. In the case of `CCN(CC)C(=O)Oc1cc(=O)n(C)c2ccccc12`, the “hERG current change (%, negative = inhibition) at 1uM” value is reported as 6.19%. With `O=C(O)COc1ccccc1` the “hERG current change (%, negative = inhibition) at 1uM” value was 14.1%. For `CCCCCNC(=O)[C@@H]1CSC2c3ccccc3C(=O)N21` (stereo partly drawn), the “hERG current change (%, negative = inhibition) at 1uM” value was 14%. `COc1ccc(CCC(=O)Nc2nc3ccccc3[nH]2)cc1OC` was tested, and the “hERG current change (%, negative = inhibition) at 1uM” value was -51.1%. `CCNC(=O)c1cc2c(=O)n3cccc(C)c3nc2n(Cc2ccc(C)cc2)c1=N` was tested, and the “hERG current change (%, negative = inhibition) at 1uM” value was -97.1%. In the case of `O=C(Nc1cccc(Cl)c1N1CCOCC1)c1ccc([N+](=O)[O-])o1`, the “hERG current change (%, negative = inhibition) at 1uM” value is reported as 3.63%. In the case of `CCOC(=O)Cn1nc(C)c(NC(=O)COc2ccc(OC)cc2)c1C`, the “hERG current change (%, negative = inhibition) at 1uM” value is reported as 4.48%. For `Cc1ccc(N2C(=O)C(CN3CCCC3)C2c2ccccc2)cc1` (stereo not drawn), the “hERG current change (%, negative = inhibition) at 1uM” value was -70.6%. With `COc1ccc(C2c3ccc4ccccc4c3Oc3ncn(CCN(C)C)c(=N)c32)cc1` (stereo not drawn) the “hERG current change (%, negative = inhibition) at 1uM” value was -40.1%. With `CC1CCC(C(C)C)C(OC(=O)C[n+]2cc(-c3ccc(Cl)cc3)n3c2CCCCC3)C1.[Cl-]` (stereo not drawn) the “hERG current change (%, negative = inhibition) at 1uM” value was -19.9%. For `Nc1nc(CN2CCN(C(c3ccccc3)c3ccccc3)CC2)nc(Nc2ccccc2)n1`, the “hERG current change (%, negative = inhibition) at 1uM” value was 10.2%. For `CCOC(=O)c1c(C)[nH]c(C(=O)N2CCN(C(=O)OCC)CC2)c1C`, the “hERG current change (%, negative = inhibition) at 1uM” value was 7.64%. In the case of `CCCN1CCC(N(CCc2ccccc2)Cc2ccccc2)CC1`, the “hERG current change (%, negative = inhibition) at 1uM” value is reported as -73.2%. For `COc1cc2c(cc1OC)CN(c1nc(CN3CCOCC3)nc3sc4c(c13)CCCC4)CC2`, the “hERG current change (%, negative = inhibition) at 1uM” value was -54%. `C=CCS(=O)(=O)N1CCCC(C(=O)c2cccc(Cl)c2)C1` (stereo not drawn) was tested, and the “hERG current change (%, negative = inhibition) at 1uM” value was 14.2%. With `COc1ccc(CCC(=O)N2CCN(c3ccc([N+](=O)[O-])cc3)CC2)cc1OC` the “hERG current change (%, negative = inhibition) at 1uM” value was -76.1%. With `C=CCn1c(SCC(=O)NCc2ccc3c(c2)OCO3)nnc1-c1cccnc1` the “hERG current change (%, negative = inhibition) at 1uM” value was 8.01%. For `O=C(CN1CCC(C(=O)c2ccc(F)cc2)CC1)Nc1ccc(F)cc1`, the “hERG current change (%, negative = inhibition) at 1uM” value was -31.6%. For `Cc1ccc(C(=O)N/C(=C/c2ccc(-c3cccc([N+](=O)[O-])c3)o2)C(=O)NC(C)(C)C)cc1`, the “hERG current change (%, negative = inhibition) at 1uM” value was -0.682%. With `CC(C(=O)Oc1ccc2c(c1)OCO2)N1C(=O)c2ccccc2C1=O` (stereo not drawn) the “hERG current change (%, negative = inhibition) at 1uM” value was -1.93%. With `Cc1c(CC(=O)O)c(=O)oc2c(C)c3occ(-c4ccccc4)c3cc12` the “hERG current change (%, negative = inhibition) at 1uM” value was 19.9%. With `COc1ccc(N2CCc3c(C)nc4c(OC)cc(OC)cc4c32)c(OC)c1` the “hERG current change (%, negative = inhibition) at 1uM” value was -47.6%. `Cc1c(C)c2ccc(OC(C)C(=O)NC3CCN(Cc4ccccc4)CC3)cc2oc1=O` (stereo not drawn) was tested, and the “hERG current change (%, negative = inhibition) at 1uM” value was -17.2%. In the case of `CC1(c2ccccc2)CC(C)(C)N2C(=O)C3(C(C#N)=C(N)Oc4cc(O)ccc43)c3cccc1c32` (stereo not drawn), the “hERG current change (%, negative = inhibition) at 1uM” value is reported as 6.18%. With `COc1ccc(C2=NOC(C(=O)NCc3cccs3)C2)cc1` (stereo not drawn) the “hERG current change (%, negative = inhibition) at 1uM” value was 21.3%. For `COc1ccc(CN2CCN(CCCc3ccccc3)C(CCO)C2)c(O)c1` (stereo not drawn), the “hERG current change (%, negative = inhibition) at 1uM” value was -71.2%. In the case of `O=C(COc1ccccc1)N(Cc1ccco1)c1ccc(O)cc1`, the “hERG current change (%, negative = inhibition) at 1uM” value is reported as 8.59%. With `O=S1(=O)CCC(NC(=S)Nc2ccc3ccccc3c2)C1` (stereo not drawn) the “hERG current change (%, negative = inhibition) at 1uM” value was 11.6%. With `CCCCCn1c(CN2CCN(C)CC2)nc2c1c(=O)n(C)c(=O)n2C` the “hERG current change (%, negative = inhibition) at 1uM” value was -5.24%. `COC(=O)c1[nH]c2ccccc2c1NC(=O)C(C)N1CCOCC1` (stereo not drawn) was tested, and the “hERG current change (%, negative = inhibition) at 1uM” value was 9.91%. For `CCc1cc2c(NCCO)ncnc2s1`, the “hERG current change (%, negative = inhibition) at 1uM” value was 14.1%. `COC(=O)C1=C(C(=O)OC)SC2(S1)C(C(=O)OC)=C(C(=O)OC)SC1=C2c2cccc(C)c2NC1(C)C` was tested, and the “hERG current change (%, negative = inhibition) at 1uM” value was -79.1%. `COC(=O)c1ccc(NC(=S)Nc2ccc(O)cc2)cc1` was tested, and the “hERG current change (%, negative = inhibition) at 1uM” value was 5.34%. With `c1ccc2c(c1)OCCOCCOCCOCCOCCOc1ccccc1OCCOCCOCCO2` the “hERG current change (%, negative = inhibition) at 1uM” value was -8.98%. With `Cc1cccc(NC(=O)CSCc2nc3c(nnn3Cc3ccc(F)cc3)c(=O)[nH]2)c1C` the “hERG current change (%, negative = inhibition) at 1uM” value was 8.63%. For `O=C(CSc1nc(-c2cccs2)nc2ccccc12)NC1CCS(=O)(=O)C1` (stereo not drawn), the “hERG current change (%, negative = inhibition) at 1uM” value was 17.3%. In the case of `CNc1sc(C(=O)c2ccc(F)cc2)c(N)c1-c1nc2ccccc2s1`, the “hERG current change (%, negative = inhibition) at 1uM” value is reported as 5.15%. For `CC1(C)Cc2cccc(OCC(=O)N3CCN(c4ccccc4)CC3)c2O1`, the “hERG current change (%, negative = inhibition) at 1uM” value was -2.57%. In the case of `CCOC(=O)c1c(NC(=S)Nc2ccc(OCC)cc2)sc2c1CCN(C)C2`, the “hERG current change (%, negative = inhibition) at 1uM” value is reported as -11%. In the case of `C=CCS/C(N)=N\N=C\c1c(O)ccc2ccccc12`, the “hERG current change (%, negative = inhibition) at 1uM” value is reported as 13.3%. In the case of `COc1ccccc1N1CCN(CCCOc2ccc(F)cc2)CC1`, the “hERG current change (%, negative = inhibition) at 1uM” value is reported as -60.3%. For `CC(=O)OC(C(=O)NC1CCCCC1)c1ccccc1` (stereo not drawn), the “hERG current change (%, negative = inhibition) at 1uM” value was 9.71%. In the case of `COc1cc(OC)c(C2=NOC(C(=O)N3CCN(C(=O)c4ccco4)CC3)C2)cc1Cl` (stereo not drawn), the “hERG current change (%, negative = inhibition) at 1uM” value is reported as -12.8%. With `Cl.Clc1ccc(SCCOCCN2CCc3ccccc3C2)cc1` the “hERG current change (%, negative = inhibition) at 1uM” value was 8.68%. `CCOC(=O)C1(CCCc2ccccc2)CCN(Cc2cnc(C)s2)CC1` was tested, and the “hERG current change (%, negative = inhibition) at 1uM” value was -44.7%. With `O=C(Nc1ccc2oc(-c3ccccc3F)nc2c1)c1ccc2c(c1)OCCO2` the “hERG current change (%, negative = inhibition) at 1uM” value was 3.14%. With `O=C(N/C(=C\c1ccccc1Cl)C(=O)N1CCOCC1)c1ccc([N+](=O)[O-])cc1` the “hERG current change (%, negative = inhibition) at 1uM” value was -31.6%. In the case of `CCn1c(/C=C/Nc2ccccc2)[n+](CC)c2cc(Cl)c(Cl)cc21.[I-]`, the “hERG current change (%, negative = inhibition) at 1uM” value is reported as -87.2%. In the case of `N#Cc1ccccc1S(=O)(=O)N1CCC(C(=O)NCc2ccccc2CN2CCCC2)CC1`, the “hERG current change (%, negative = inhibition) at 1uM” value is reported as -45.7%.
